# Inconclusive results are not listed. Activity calls are given as the source filed them. The calls were made as follows, unless noted: active = hit-call score of the fitted dose curve at least 0.9, where 1 is the maximum; inconclusive = response in the unintended direction; inactive = score below 0.9.
# Experiments:
# [1] = CCTE_Padilla_ZF_144hpf_TERATOSCORE: (Legacy) CCTE's 144 Hour Post-fertilization zebrafish Assay Teratoscore, Padilla Lab (AID 2283679; active = hit-call score of the fitted dose curve at least 0.9, where 1 is the maximum; inactive = score below 0.9;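 as to AC50: zebrafish embryos with chorions exposed by immersion from 6-8 hpf to 5 dpf with daily renewal; teratogenicity score from eye scoring of death hatching and malformations at 144 hpf; higher score means more developmental defects relative to DMSO baseline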)
# In short: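 Larvae scored by eye at 144 hpf for death, hatching and malformations after a day in clean Hanks'. Before that, daily-renewed exposure at 80 uM (0.4% DMSO, 26C) from roughly 6-8 hpf through 5 dpf, 4 embryos per chemical.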
# [2] = read-out: xenobiotic metabolism (CYP1A2), CYP1A2 (gene 1544); experiment: CLD_CYP1A2_24hr: CellzDirect (CLD) Gene Expression Assay for xenobiotic metabolism (CYP1A2) at 24 hours (AID 2283683)
# In short: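 Primary human hepatocytes from two donor preparations dosed daily with multiple concentrations of chemical, 0.2% DMSO vehicle. CYP1A2 mRNA at 24 h quantified by qNPA chemiluminescence; gain of signal analyzed relative to DMSO. Cytotoxicity flagged by phase-contrast morphology.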
# [3] = read-out: Cytochrome P450 2B6 (Homo sapiens) (UniProt P20813); experiment: CLD_CYP2B6_24hr: CellzDirect (CLD) Gene Expression Assay for xenobiotic metabolism (CYP2B6) at 24 hours (AID 2283686)
# In short: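 Primary human hepatocytes dosed daily for two days with fresh solutions, harvested at 24 hours; mRNA induction quantified by qNPA chemiluminescence, gain of signal vs 0.2% DMSO vehicle. Cytotoxicity annotated from phase-contrast morphology.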
# [4] = read-out: Cytochrome P450 2C9 (Homo sapiens) (UniProt P11712); experiment: CLD_CYP2C9_24hr: CellzDirect (CLD) Gene Expression Assay for xenobiotic metabolism (CYP2C9) at 24 hours (AID 2283688)
# In short: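 Primary human hepatocytes from two donor preparations, dosed daily for two days at multiple concentrations; vehicle 0.2% DMSO. CYP2C9 mRNA induction at 24 h measured by qNPA chemiluminescence relative to DMSO; cytotoxicity annotated from morphology.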
# [5] = read-out: alkyl and aryl transferase (GSTA2), GSTA2 (gene 2939); experiment: CLD_GSTA2_24hr: CellzDirect (CLD) Gene Expression Assay for alkyl and aryl transferase (GSTA2) at 24 hours (AID 2283693)
# In short: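 Primary human hepatocytes (two donor preparations) dosed daily for two days with chemicals at multiple concentrations (vehicle 0.2% DMSO); GSTA2 mRNA at 24 h measured by qNPA chemiluminescence, gain-of-signal versus DMSO.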
# [6] = read-out: ABC Transporter (ABCB1), ABCB1 (gene 5243); experiment: CLD_ABCB1_24hr: CellzDirect (CLD) Gene Expression Assay for ABC Transporter (ABCB1) at 24 hours (AID 2283684)
# In short: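 Primary human hepatocytes, two donor preparations, dosed daily with fresh solutions; vehicle 0.2% DMSO; harvested at 24 h. ABCB1 mRNA measured by quantitative nuclease protection assay (chemiluminescence); morphology-based cytotoxicity annotated.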
# [7] = read-out: Broad substrate specificity ATP-binding cassette transporter ABCG2 (Homo sapiens) (UniProt Q9UNQ0); experiment: CLD_ABCG2_24hr: CellzDirect (CLD) Gene Expression Assay for ABC Transporter (ABCG2) at 24 hours (AID 2283685)
# In short: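 Primary human hepatocytes were dosed daily with ToxCast chemicals at multiple concentrations (vehicle 0.2% DMSO). ABCG2 mRNA was measured at 24 h by qNPA chemiluminescence; induction was scored as gain of signal versus DMSO.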
# [8] = read-out: Cytochrome P450 3A4 (Homo sapiens) (UniProt P08684); experiment: CLD_CYP3A4_24hr: CellzDirect (CLD) Gene Expression Assay for xenobiotic metabolism (CYP3A4) at 24 hours (AID 2283689)
# In short: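 Primary human hepatocytes from two donors dosed daily with fresh compound for two days, 0.2% DMSO vehicle. CYP3A4 mRNA at 24 hr by qNPA chemiluminescence; gain-of-signal fit versus DMSO, cytotoxicity flagged by morphology.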
# Cytochrome P450 3A4 (Homo sapiens), sequence (P08684 whole entry, looked up): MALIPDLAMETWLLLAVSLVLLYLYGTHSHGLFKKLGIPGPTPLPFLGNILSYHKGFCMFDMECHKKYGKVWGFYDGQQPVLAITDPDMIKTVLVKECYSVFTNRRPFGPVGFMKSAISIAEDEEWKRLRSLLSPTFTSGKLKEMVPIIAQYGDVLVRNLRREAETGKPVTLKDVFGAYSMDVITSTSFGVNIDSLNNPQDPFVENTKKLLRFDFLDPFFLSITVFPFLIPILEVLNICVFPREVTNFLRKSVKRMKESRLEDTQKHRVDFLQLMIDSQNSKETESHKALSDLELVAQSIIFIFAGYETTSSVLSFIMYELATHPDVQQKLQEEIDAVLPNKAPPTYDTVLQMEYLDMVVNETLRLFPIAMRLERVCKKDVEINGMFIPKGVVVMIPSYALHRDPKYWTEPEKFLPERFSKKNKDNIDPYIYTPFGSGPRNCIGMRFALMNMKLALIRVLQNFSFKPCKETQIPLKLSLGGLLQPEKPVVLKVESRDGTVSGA
# Broad substrate specificity ATP-binding cassette transporter ABCG2 (Homo sapiens), sequence (Q9UNQ0 whole entry, looked up): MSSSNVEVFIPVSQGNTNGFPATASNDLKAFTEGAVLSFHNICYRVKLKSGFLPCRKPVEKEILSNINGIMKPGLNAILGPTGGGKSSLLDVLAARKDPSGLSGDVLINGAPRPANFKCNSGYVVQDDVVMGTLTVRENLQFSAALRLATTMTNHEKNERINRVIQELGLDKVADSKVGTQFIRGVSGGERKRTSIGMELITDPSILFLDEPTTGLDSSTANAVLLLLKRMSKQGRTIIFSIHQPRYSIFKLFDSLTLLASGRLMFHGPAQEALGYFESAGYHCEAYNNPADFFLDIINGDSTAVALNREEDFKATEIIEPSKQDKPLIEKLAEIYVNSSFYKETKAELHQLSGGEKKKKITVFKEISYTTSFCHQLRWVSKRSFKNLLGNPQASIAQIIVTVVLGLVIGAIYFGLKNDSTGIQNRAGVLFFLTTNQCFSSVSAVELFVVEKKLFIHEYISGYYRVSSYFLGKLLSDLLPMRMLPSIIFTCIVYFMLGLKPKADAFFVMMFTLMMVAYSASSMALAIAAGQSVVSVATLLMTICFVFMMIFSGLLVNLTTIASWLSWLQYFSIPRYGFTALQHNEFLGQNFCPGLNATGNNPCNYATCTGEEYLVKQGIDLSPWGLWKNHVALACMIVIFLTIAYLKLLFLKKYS
smiles,measurement,setting,value
COc1ccc(C(c2ccc(OC)cc2)C(Cl)(Cl)Cl)cc1,AC50,[1],1.14 µM (active)
same,AC50,[2],20 µM (active)
same,AC50,[3],7.11 µM (active)
same,outcome,[4],inactive
same,outcome,[5],inactive
CC1COC(Cn2cncn2)(c2ccc(Oc3ccc(Cl)cc3)cc2Cl)O1 (stereo not given),AC50,[1],5.5 µM (active)
same,AC50,[2],0.729 µM (active)
same,outcome,[6],inactive
same,outcome,[7],inactive
same,AC50,[3],0.000442 µM (active)
same,AC50,[8],1.9 µM (active)
same,outcome,[5],inactive
N#Cc1nn(-c2c(Cl)cc(C(F)(F)F)cc2Cl)c(N)c1S(=O)C(F)(F)F (stereo not given),AC50,[1],31.1 µM (active)
same,outcome,[6],inactive
same,outcome,[7],inactive
same,AC50,[3],1.9 µM (active)
same,AC50,[8],1.89 µM (active)
same,outcome,[5],inactive
CCc1nn(C)c(C(=O)NCc2ccc(C(C)(C)C)cc2)c1Cl,AC50,[1],0.164 µM (active)
same,outcome,[2],inactive
same,outcome,[6],inactive
same,outcome,[7],inactive
same,outcome,[3],inactive
same,AC50,[8],20 µM (active)
same,outcome,[5],inactive
COC(=O)C=C(C)OP(=O)(OC)OC,AC50,[1],48.1 µM (active)
same,outcome,[2],inactive
same,outcome,[6],inactive
same,outcome,[3],inactive
Fc1ccc(Oc2ccnc3cc(Cl)cc(Cl)c23)cc1,AC50,[1],5.83 µM (active)
same,AC50,[2],2.84 µM (active)
same,outcome,[6],inactive
same,outcome,[7],inactive
same,outcome,[3],inactive
same,outcome,[5],inactive
COP(N)(=O)SC (stereo not given),outcome,[1],inactive
same,outcome,[6],inactive
same,outcome,[4],inactive
CNC(=S)S,outcome,[2],inactive
same,outcome,[6],inactive

# From PubChem BioAssay (EPA / NIEHS)
